The record followed here is PubChem BioAssay AID651687 (Broad Institute, 2012).

Molecules are shown by their SMILES. Values joined by “and” are separate entries in the source; they are usually repeats but may differ in a detail not shown here. Equal values may be shown once. The whole screen tested about 350,000 compounds, of which about 600 (0.17%) were called active. The full list was thinned out, with actives kept by preference. A number with no mark means an inactive call.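 The calls were made as follows: active = every replicate shows inhibition of at least 40%; inconclusive = mean inhibition at least 40% but some replicate below; inactive = the rest.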

The nature of the assay: inhibitors of PGC1a acetylation signal, primary screen, cell-based, U2OS, AlphaScreen, inhibitor mode (AID 651687).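 Also: 0% = neutral control wells and 100% = positive control wells.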 The following applies: AlphaScreen anti-acetyl-lysine, at 15.6 µM, hits give high values, with virally co-expressed GCN5 acetyltransferase.
Regarding `Cc1noc(C)c1NC(=O)Nc1ccc2c(c1)C(=O)N([C@H](C)CO)C[C@@H](C)[C@@H](CN(C)S(=O)(=O)c1ccc(Cl)cc1)OCCCC[C@H](C)O2`, the inhibition is 0.953%.
In the case of `COCC(=O)N1CC(=O)N2[C@H](C1)[C@@H](c1ccc(C#Cc3cccc(OC)c3)cc1)[C@@H]2CO` it was -0.955%.
With `CCCN1C[C@@H](C)[C@@H](OC)CN(C)C(=O)c2cc(NC(=O)C3CCC3)ccc2OC[C@H]1C`, the inhibition was -10.1%.
Consider `COc1ccc(NC(=O)/C(Cl)=C(/Cl)S(=O)Cc2ccc(C)cc2)cn1` (centres undefined), for which the inhibition was 69.3% (active).
In the case of `C[C@@H]1CN([C@H](C)CO)C(=O)Cc2cc(NC(=O)Cn3cnnn3)ccc2O[C@H]1CN(C)CC1CCCCC1` it was -7.22%; in that of `C[C@H](CO)N1C[C@H](C)[C@H](CN(C)C)Oc2ncc(/C=C/c3ccccc3)cc2C1=O`, -8.6% and 4.49%.
Take `CO[C@@H]1CN(C)C(=O)c2ccc(NS(C)(=O)=O)cc2OC[C@H](C)N(C(=O)C2CC2)C[C@H]1C`: the inhibition was -8.93%.
As to `CO[C@H]1CN(C)C(=O)c2ccc(NS(C)(=O)=O)cc2OC[C@@H](C)N(Cc2ccccc2)C[C@H]1C`, the inhibition is 4.39%.
Turning to `CCS(=O)(=O)NCC[C@H]1CC[C@@H](NC(=O)Nc2cc(Cl)cc(Cl)c2)[C@@H](CO)O1`, the inhibition was -5.94%.
In the case of `O=C(C[C@H]1C[C@H]2c3cc(NC(=O)CC4CC4)ccc3O[C@H]2[C@H](CO)O1)NCc1cc(F)ccc1F` it was -0.32%.
Consider `CO[C@@H]1CN(C)C(=O)c2ccc(NC(=O)c3ccccc3F)cc2OC[C@@H](C)N(CC2CCOCC2)C[C@H]1C`, for which the inhibition was -3.01%.
In the case of `CN(C)Cc1cn(CC[C@H]2CC[C@@H](NS(=O)(=O)c3ccccc3)[C@H](CO)O2)nn1` it was -1.22%.
Consider `O=C(C[C@@H]1C[C@@H]2c3cc(NC(=O)c4ccc5c(c4)OCO5)ccc3O[C@@H]2[C@H](CO)O1)NCCc1ccccc1`, for which the inhibition is -4.93%.
Consider `Cc1oc2c(c1C(=O)N1CCOCC1)C(=O)c1ccccc1C2=O`, for which the inhibition was 42.9% (active).
As for `CO[C@H]1CN(C)C(=O)c2cc(NC(=O)c3nc4ccccc4s3)ccc2OC[C@H](C)N(Cc2cccnc2)C[C@@H]1C`, the inhibition was 7.17%.
On to `COc1ccc(NC(=O)N2CC(=O)N3[C@H](CO)[C@@H](c4ccc(-c5ccc(C)cc5)cc4)[C@H]3C2)cc1`, for which the inhibition was 5.16%.
Regarding `O=[N+]([O-])c1c(NCCO)cc(Sc2nc3ccccc3s2)c2nonc12`, the inhibition is 45% (active).
In the case of `C[C@@H]1CN([C@@H](C)CO)C(=O)c2cc(NC(=O)Nc3ccc4c(c3)OCO4)ccc2O[C@@H](C)CCCCO[C@H]1CN(C)C(=O)Nc1ccc(C(F)(F)F)cc1` it was -7.26%; in that of `CCCN1C[C@@H](C)[C@@H](OC)CN(C)C(=O)c2cc(NC(=O)c3ccccc3)ccc2OC[C@H]1C`, -3.59%.
In the case of `COc1ccc(NC(=O)Nc2ccc3c(c2)C(=O)N([C@@H](C)CO)C[C@H](C)[C@@H](CN(C)S(=O)(=O)c2ccc(Cl)cc2)O3)cc1` it was -2.11%; in that of `O=C(CSC(=S)N1CCOCC1)c1ccccc1`, -7.05%.
In the case of `CC(=O)N(C)C[C@@H]1Oc2ncc(C#CCc3ccccc3)cc2C(=O)N([C@H](C)CO)C[C@H]1C`, the inhibition is 2.72%.
Regarding `CO[C@H]1CN(C)C(=O)c2ccc(NC(=O)c3nc4ccccc4s3)cc2OC[C@@H](C)N(Cc2cncnc2)C[C@H]1C`, the inhibition is 10.9%.
For the compound `CCNC(=O)C[C@@H]1CC[C@@H]2[C@@H](COc3ccc(NC(=O)Nc4ccccc4F)cc3C(=O)N2C)O1`, the inhibition was 2.36%.
In the case of `C[C@@H]1CCCCO[C@@H](CN(C)C(=O)CCCN(C)C)[C@H](C)CN([C@@H](C)CO)C(=O)c2cc(NC(=O)Nc3ccccc3)ccc2O1`, the inhibition was 20%.
In the case of `O=C(c1ccncc1)N1CC2(C1)[C@@H](c1ccccc1)[C@H](CO)N2C(=O)c1ccncc1` it was 6.1%; in that of `O=C(Nc1ccc(C(F)(F)F)cc1)N[C@@H]1CC[C@H](CCNC(=O)c2ccccc2F)O[C@H]1CO`, 10.8%.
In the case of `CO[C@H]1CN(C)C(=O)c2cc(NS(=O)(=O)c3ccccc3)ccc2OC[C@H](C)N(C(=O)NC(C)C)C[C@@H]1C` it was 8.54%; in that of `O=C(CC(F)(F)F)N1C[C@H]2[C@@H](c3ccccc31)[C@H](CO)N2C(=O)Cc1ccccc1`, 9.3%; in that of `C[C@@H]1CN([C@H](C)CO)C(=O)c2cc(NS(=O)(=O)c3cn(C)cn3)ccc2O[C@@H](C)CCCCO[C@@H]1CN(C)C(=O)CCC(F)(F)F`, -2.59%.
In the case of `CC(C)NC(=O)Nc1ccc2c(c1)C(=O)N([C@@H](C)CO)C[C@@H](C)[C@H](CN(C)S(=O)(=O)c1ccccc1)OCCCC[C@@H](C)O2` it was 124% (active); in that of `Cc1ccccc1-c1ccc([C@H]2[C@@H](CO)N3C(=O)CN(C(=O)c4ccncc4)C[C@H]23)cc1`, -5.89%; in that of `O=C(C1CCCC1)N1CC(=O)N2[C@@H](CO)[C@H](c3ccc(C#CC4CCCC4)cc3)[C@@H]2C1`, -10.1%.
Regarding `CO[C@@H]1CN(C)C(=O)c2cc(NC(=O)c3ccccc3F)ccc2OC[C@H](C)NC[C@@H]1C`, the inhibition is -5.95%.
In the case of `Cc1noc(C)c1S(=O)(=O)Nc1ccc2c(c1)CC(=O)N([C@@H](C)CO)C[C@H](C)[C@H](CN(C)S(=O)(=O)c1ccc(Cl)cc1)O2` it was 10.3%; in that of `C[C@@H](O)C#Cc1ccc([C@H]2[C@H](CO)N3CCCCN(C(=O)c4ccc(F)cc4)C[C@@H]23)cc1`, -2.34%.
In the case of `N[C@@H](Cc1ccccc1)C(=O)N1CCOCC1` it was -8.48%; in that of `Cc1ccc(S(=O)(=O)NC[C@H]2CC[C@@H]3[C@@H](CN3Cc3ccccc3C(=O)O)O2)cc1`, -6.11%; in that of `CNC[C@H]1Oc2ccc(NS(=O)(=O)c3ccc(F)cc3)cc2CC(=O)N([C@H](C)CO)C[C@H]1C`, -12.8%.
In the case of `CCC(=O)N(C)C[C@H]1Oc2cc(-c3ccc(C)cc3)ccc2S(=O)(=O)N([C@@H](C)CO)C[C@H]1C` it was -11.2%.
For `C[C@@H]1CN([C@@H](C)CO)C(=O)c2cc(NC(=O)CCCCCC(=O)Nc3ccccc3N)ccc2O[C@@H](C)CCCCO[C@@H]1CN(C)CC1CCCCC1`, the inhibition is 3.98%.
In the case of `C/C=C/c1ccc([C@H]2[C@H]3CN(S(=O)(=O)c4ccccc4)CCCCN3[C@H]2CO)cc1` it was -5.04%.
Turning to `COc1ccccc1CN1[C@@H]2CNC[C@H]1C2c1ccc(-c2cccc(C#N)c2)cc1` (some centres undefined), the inhibition was 1.68% and -10%.
In the case of `C[C@H](CO)N1C[C@H](C)[C@H](CN(C)Cc2ccc(C(=O)O)cc2)Oc2ccc(NC(=O)NC3CCCCC3)cc2C1=O` it was 6.53%; in that of `C[C@@H]1CN([C@H](C)CO)C(=O)c2cc(NC(=O)c3ccccc3)ccc2O[C@@H](C)CCCCO[C@H]1CN(C)C(=O)c1ccncc1`, 8.37%.
In the case of `NC(=NC(=O)c1ccccc1)N1CCOCC1` it was 84.1% (active); in that of `Cc1nc2ccccc2n1CC(=O)N/N=C/c1cccs1`, 0.244%; in that of `COc1cccc(-c2cn(CC[C@@H]3CC[C@@H](NC(C)=O)[C@@H](CO)O3)nn2)c1`, 22.5%.
In the case of `C[C@@H]1CN([C@H](C)CO)C(=O)c2cccc(NC(=O)c3nc4ccccc4s3)c2O[C@@H]1CN(C)Cc1ccc(Oc2ccccc2)cc1` it was 16.2%.

As a reminder, the inhibition is the change of the read-out against control, counted positive when it falls.
